Experiment [1] concerns the target Parathyroid hormone/parathyroid hormone-related peptide receptor (Homo sapiens) (UniProt Q03431). The experiment in a line: qHTS for PTHR1 Agonists: Optimization Screen against the NCGC LOPAC library (AID 1347079).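 Further: GloSensor cAMP luminescence in HEK-293 GP2 cells expressing human PTHR1 with IBMX.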 Put shortly:
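Signal increase flags agonism. GP2 cells, derived from HEK-293, express human PTHR1 and a GloSensor cAMP construct.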

A short description of experiment [2]: qHTS of pediatric cancer cell lines to identify multiple opportunities for drug repurposing: Primary screen for TC32 cells (AID 1347089). Further: nearly all actives have a fitted effect of over 60% in size. Further: potency means the concentration at half of the fitted maximal effect. Put shortly:
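TC32 cells, 500-1,000/well in growth medium, compound-treated 48 h at 37 °C; viability from CellTiter-Glo luminescence. Primary screen: MIPE 11-point (0.78 nM–46 µM final), NPC 8-point (0.59 nM–46 µM final); confirmatory at 11-point dilutions.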

A short description of experiment [3]: qHTS of pediatric cancer cell lines to identify multiple opportunities for drug repurposing: Primary screen for DAOY cells (AID 1347090). Further: nearly all actives have a fitted effect of over 55% in size. Further: potency means the concentration at half of the fitted maximal effect. Put shortly:
(§1)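 Viability measured as metabolically active cells via CellTiter-Glo luminescence following 48 hours of compound exposure, 11-point dilutions in confirmatory testing. 500-1,000 cells/well plated 5 hours before dosing; controls were DMSO and 2.3 µM bortezomib.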

The nature of experiment [4]: qHTS of pediatric cancer cell lines to identify multiple opportunities for drug repurposing: Primary screen for SJ-GBM2 cells (AID 1347091). Further: potency means the concentration at half of the fitted maximal effect. In outline: as §1
Experiment [5] in a line: qHTS of pediatric cancer cell lines to identify multiple opportunities for drug repurposing: Primary screen for A673 cells (AID 1347092). Further: nearly all actives have a fitted effect of over 45% in size. Further: potency means the concentration at half of the fitted maximal effect. Put shortly: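 A673 cells (500-1,000 cells/well) were treated 48 hours at 37 degrees C with compounds at 11-point (0.78 nM to 46 µM) or 8-point (0.59 nM to 46 µM) dilutions. Viability read by CellTiter-Glo luminescence; concentration-response curves fitted.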

Experiment [6] is described as follows: qHTS of pediatric cancer cell lines to identify multiple opportunities for drug repurposing: Primary screen for SK-N-MC cells (AID 1347093). Further: potency means the concentration at half of the fitted maximal effect. Put shortly: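 Metabolically active cells were quantified by ATP-dependent luminescence (CellTiter-Glo, 15 min at room temperature) following 48 h treatment. Cells had been plated at 500-1,000 per well and settled for 5 h beforehand.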

The nature of experiment [7]: qHTS of pediatric cancer cell lines to identify multiple opportunities for drug repurposing: Primary screen for BT-37 cells (AID 1347094). Further: potency means the concentration at half of the fitted maximal effect. In outline: (§2)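 500-1,000 cells/well; 5 h pre-incubation 37 °C/5% CO2; compound pinned; 48 h; CellTiter-Glo, 15 min RT; luminescence. MIPE 11-pt from 0.78 nM, NPC 8-pt from 0.59 nM final. Bortezomib 2.3 µM final as positive control.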

The nature of experiment [8]: qHTS of pediatric cancer cell lines to identify multiple opportunities for drug repurposing: Primary screen for NB-EBc1 cells (AID 1347095). Further: potency means the concentration at half of the fitted maximal effect. Put shortly:
as §2

The nature of experiment [9]: qHTS of pediatric cancer cell lines to identify multiple opportunities for drug repurposing: Primary screen for U-2 OS cells (AID 1347096). Further: nearly all actives have a fitted effect of over 50% in size. Further: potency means the concentration at half of the fitted maximal effect. Put shortly:
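Viability after 48 h compound treatment at 37C, 500-1,000 cells/well, read as ATP luminescence with CellTiter-Glo. Primary screens used 11-point (MIPE, 0.78 nM-46 µM) or 8-point (NPC, 0.59 nM-46 µM) final concentrations; follow-up screens used 11-point dilutions.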

Experiment [10] in a line: qHTS of pediatric cancer cell lines to identify multiple opportunities for drug repurposing: Primary screen for Saos-2 cells (AID 1347097). Further: nearly all actives have a fitted effect of over 40% in size. Further: potency means the concentration at half of the fitted maximal effect. In outline:
as §2

Results filed as inconclusive are left out. Active and inactive are the calls of the source. The call rests on the fitted dose curve; in most records, active means well fitted curve in the direction sought with a large enough effect; inconclusive means small, poorly fitted or top-dose-only effect, or another doubt; inactive means no such curve, though single readings can be large; an effect the other way counts as inactive or inconclusive.

Sequence of Parathyroid hormone/parathyroid hormone-related peptide receptor (Homo sapiens) (Q03431 whole entry, looked up): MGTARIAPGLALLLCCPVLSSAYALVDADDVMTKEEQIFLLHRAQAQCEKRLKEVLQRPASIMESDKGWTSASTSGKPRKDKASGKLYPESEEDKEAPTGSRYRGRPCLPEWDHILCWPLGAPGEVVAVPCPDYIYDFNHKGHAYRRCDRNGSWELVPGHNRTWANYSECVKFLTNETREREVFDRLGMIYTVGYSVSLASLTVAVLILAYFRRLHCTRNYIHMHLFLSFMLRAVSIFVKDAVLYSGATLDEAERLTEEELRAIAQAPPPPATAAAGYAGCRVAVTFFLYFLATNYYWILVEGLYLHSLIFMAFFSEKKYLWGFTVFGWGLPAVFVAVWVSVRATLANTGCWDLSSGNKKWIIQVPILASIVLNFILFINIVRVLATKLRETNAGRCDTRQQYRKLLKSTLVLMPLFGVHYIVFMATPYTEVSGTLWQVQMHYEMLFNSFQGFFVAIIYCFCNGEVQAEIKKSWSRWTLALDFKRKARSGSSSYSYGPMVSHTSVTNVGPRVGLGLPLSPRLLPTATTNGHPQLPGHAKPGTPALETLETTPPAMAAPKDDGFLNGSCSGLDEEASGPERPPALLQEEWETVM

Consider `O=C(NCCN1CCOCC1)c1ccc(Cl)cc1`, for which the call in experiment [1] was inactive. The Potency result in experiment [2], in [3], in experiment [4], in experiment [5], in experiment [6] and in [7] was “inactive” in each case. In addition, the Potency entry in experiment [8], in [9] and in experiment [10] was “inactive” each time.

Regarding `CC(=O)O[C@]1(C(C)=O)CC[C@H]2[C@@H]3C=C(Cl)C4=CC(=O)[C@@H]5C[C@@H]5[C@]4(C)[C@H]3CC[C@@]21C`, the compound was called inactive in [1]. Moreover, the Potency entry in [2], in experiment [4], in experiment [8] and in experiment [9] was “inactive” each time. Also, the Potency in experiment [10] was 26.6 µM (active).

For `O=C(NOCC(O)CO)c1cc(Br)c(F)c(F)c1Nc1ccc(I)cc1F` (stereo unspecified), the Potency entry in experiment [2], in experiment [4] and in [7] was “inactive” in each case. In addition, the Potency in experiment [3] was 14.8 µM (active); in experiment [5], 9.35 µM (active); in experiment [6], 0.132 µM (active).

As to `C[N+](C)(C)CCCCCC[N+](C)(C)C`, the result in [1] was inactive. The Potency result in [2], in [3], in experiment [6], in experiment [7], in experiment [8] and in [9] was “inactive” throughout. In addition, the Potency entry in [10] was “inactive”.

For `NCCS`, the compound was called inactive in experiment [1]. For the same compound, the Potency entry in experiment [2], in experiment [3], in [4], in experiment [5], in [6] and in experiment [7] was “inactive” throughout. Besides, the Potency result in [8], in experiment [9] and in experiment [10] was “inactive” in each case.

On to `CCN(CC)C(=O)c1ccc(O)c(OC)c1`, for which the call in experiment [1] was inactive. Besides, the Potency entry in experiment [2], in experiment [3], in [4], in experiment [5], in [6] and in experiment [7] was “inactive” throughout. For the same compound, the Potency result in experiment [8], in experiment [9] and in experiment [10] was “inactive” throughout.

Regarding `CC/C(=C(\c1ccccc1)c1ccc(OCCN(C)C)cc1)c1ccccc1`, the result in experiment [1] was inactive. Moreover, the Potency entry in experiment [3] was “inactive”. Also, the Potency is 16.8 µM (active) in [6] and 21.1 µM (active) in [10].

For the compound `CC1(C)CCC2=C(O1)c1ccccc1C(=O)C2=O`, the result in [1] was inactive. Besides, the Potency result in experiment [2] and in [9] was “inactive” each time. For the same compound, the Potency in experiment [5] is 23.5 µM (active); in experiment [6], 23.5 µM (active); in experiment [8], 18.7 µM (active); in experiment [10], 18.7 µM (active).

Consider `CN1CCN(CCOc2cc(OC3CCOCC3)c3c(Nc4c(Cl)ccc5c4OCO5)ncnc3c2)CC1`, for which the Potency result in [2] was “inactive”. Besides, the Potency in [3] was 18.7 µM (active); in [4], 9.35 µM (active); in experiment [5], 11.8 µM (active); in [6], 11.8 µM (active); in [7] it was 7.69 µM (active).

With `CC(C)(C)c1ccc(C(O)CCCN2CCC(C(O)(c3ccccc3)c3ccccc3)CC2)cc1` (stereo unspecified), in experiment [1], the compound was called inactive. Further, the Potency entry in experiment [2], in experiment [3], in experiment [4], in [6], in [7] and in experiment [8] was “inactive” throughout. For the same compound, the Potency result in [9] and in experiment [10] was “inactive” each time.

For `COc1cccc(-c2cc(=O)c3ccccc3o2)c1N`, the compound was called inactive in experiment [1]. In addition, the Potency entry in experiment [4], in experiment [7], in [8], in experiment [9] and in [10] was “inactive” throughout. Besides, in [6], the Potency is 0.662 µM (active).

Consider `COc1ccc(Cc2nccc3cc(OC)c(OC)cc23)cc1OC`, for which the result in experiment [1] was inactive.

For `CC(=O)CCCCn1c(=O)c2c(ncn2C)n(C)c1=O`, the result in [1] was inactive. Moreover, the Potency result in experiment [2], in experiment [3], in experiment [4], in [5], in experiment [6] and in experiment [7] was “inactive” in each case. Besides, the Potency result in [8], in experiment [9] and in [10] was “inactive” throughout.

In the case of `CCCCCN(C)CCC(O)(P(=O)(O)O)P(=O)(O)O`, the compound was called inactive in [1]. The Potency entry in experiment [2], in experiment [3], in [4], in experiment [5], in experiment [7] and in [8] was “inactive” in each case. Further, the Potency entry in experiment [9] and in experiment [10] was “inactive” throughout.

As to `COc1ccccc1N1CCN(CCCNc2cc(=O)n(C)c(=O)n2C)CC1`, in [1], the outcome was inactive. In addition, the Potency result in experiment [2], in [3], in experiment [4], in experiment [5], in experiment [7] and in experiment [8] was “inactive” in each case. Besides, the Potency entry in experiment [9] and in [10] was “inactive” throughout.

For the compound `CCn1cc(C(=O)O)c(=O)c2ccc(C)nc21`, the call in experiment [1] was inactive. For the same compound, the Potency result in experiment [2], in experiment [3], in experiment [4], in [5], in [6] and in [7] was “inactive” each time. The Potency result in [8], in [9] and in experiment [10] was “inactive” each time.

As for `CCc1ccc(OCc2ccccc2C(=O)Nc2ccc3nc(C)cc(N)c3c2)cc1`, the Potency in experiment [2] is 20.8 µM (active); in experiment [3], 11.8 µM (active); in experiment [4], 23.5 µM (active); in experiment [5], 2.96 µM (active); in experiment [6], 5.9 µM (active); in experiment [7], 8.63 µM (active). Besides, the Potency in experiment [9] is 7.43 µM (active); in experiment [10], 14.8 µM (active).

`O=c1cc(N2CCOCC2)oc2c(-c3cccc4c3sc3ccccc34)cccc12`: the Potency entry in experiment [2] was “inactive”. For the same compound, the Potency is 18.7 µM (active) in experiment [3]; 5.9 µM (active) in experiment [4]; 14.8 µM (active) in experiment [5]; 5.26 µM (active) in experiment [6]; 21.7 µM (active) in [7]; 8.33 µM (active) in [8]. Also, the Potency in experiment [10] is 18.7 µM (active).

For the compound `C[N+]1(C)[C@@H]2CC(OC(=O)[C@H](CO)c3ccccc3)C[C@H]1[C@H]1O[C@@H]12` (stereo partly specified), the Potency entry in experiment [2], in experiment [3], in experiment [4], in experiment [5], in experiment [6] and in experiment [7] was “inactive” each time. Also, the Potency result in experiment [8], in experiment [9] and in experiment [10] was “inactive” each time.

Consider `CC(C)C(C)C=CC(C)C1CCC2C3=CC=C4CC(O)CCC4(C)C3CCC21C` (stereo unspecified), for which the Potency entry in experiment [2], in experiment [3], in experiment [4], in experiment [5], in experiment [6] and in experiment [7] was “inactive” throughout. In addition, the Potency entry in experiment [8], in [9] and in experiment [10] was “inactive” throughout.

For `COc1cc(O)c2c(c1)C(=O)c1cc(C)cc(O)c1C2=O`, the Potency entry in experiment [2], in [3], in experiment [4], in experiment [5], in [6] and in experiment [7] was “inactive” throughout. In addition, the Potency result in experiment [8] and in [9] was “inactive” throughout.

`O=C1C[C@@H](c2ccc(O)cc2)Oc2cc(O)cc(O)c21`: the Potency entry in [2], in experiment [3], in experiment [4], in [5], in experiment [6] and in experiment [7] was “inactive” in each case. The Potency entry in experiment [8] and in [9] was “inactive” in each case.

In the case of `CCC(=O)O[C@]1(C(=O)CO)CC[C@H]2[C@@H]3CCC4=CC(=O)CC[C@]4(C)[C@@H]3CC[C@@]21C`, the Potency entry in experiment [2], in experiment [3], in experiment [4], in experiment [5], in experiment [6] and in experiment [7] was “inactive” in each case. For the same compound, the Potency entry in experiment [8], in [9] and in experiment [10] was “inactive” throughout.

The values are drawn from PubChem BioAssay (NCATS).
